Most compounds without a hit are left out; they make up all but 10% or so of the library.
VP16 counter: counter-screen for ROR gamma inhibitors: Gal4-VP16 reporter | Drosophila S2 Gal4-VP16 UAS-luciferase, luminescence, 20 h | Potency, µM (doses to about 53.6 µM), hits mostly inhibitors | actives 3.5% (n = 310,000) | AID 2546;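 also: Gal4-VP16 expression switched on by copper sulfate through the metallothionein promoter; nearly all actives have a fitted effect of over 50% in size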
ELG1 repair inh: blocks ELG1-dependent DNA repair in HEK293T cells | HEK293T ELG1-luciferase reporter, luminescence, 16 h; DNA damage induced by 5-fluorouridine | Potency, µM (doses to about 46.1 µM), most hits filed as inhibitors | actives 2.3% (n = 330,000); also: nearly all actives have a fitted effect of over 55% in size
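HEK293T cells expressing luciferase-tagged ELG1 (2,000/well) received 5-Fluorouridine plus compound or DMSO for 16 hr at 37 °C. Luciferase was read by ONE-Glo luminescence after 30 min at room temperature.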
MCF10A rereplic: induces DNA re-replication in MCF 10a normal breast cells | MCF 10A DNA re-replication, Hoechst nuclear intensity, 48 h | actives 2.9% (n = 350,000) | Potency, µM (series often up to 46.1 µM), actives largely listed as activators | AID 624296; also: nearly all actives have a fitted effect of over 50% in size
SW480 rereplic: DNA re-replication induction in SW480 cells. actives 1.8% (n = 340,000). SW480 DNA re-replication, Hoechst DNA content imaging, 48 h. AID 624297. Potency, µM (highest dose often 46.1 µM), most hits filed as activators; also: nearly all actives have a fitted effect of over 55% in size
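Treated cells incubate 48 hr (37 C, 5% CO2), are stained 40 min with Hoechst, and nuclear fluorescence is enumerated; a rise in nuclei with high DNA signal marks re-replication.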
RORg inh: inhibitors of mouse ROR gamma transcriptional activity. Drosophila S2 Gal4-RORgamma UAS-luciferase reporter, 20 h. Potency, µM (titrated, usually from 53.6 µM), actives largely listed as inhibitors. actives 5.4% (n = 310,000). AID 2551; also: nearly all actives have a fitted effect of over 60% in size
Target sequence (P51450 whole entry, looked up, the tested form may be a part): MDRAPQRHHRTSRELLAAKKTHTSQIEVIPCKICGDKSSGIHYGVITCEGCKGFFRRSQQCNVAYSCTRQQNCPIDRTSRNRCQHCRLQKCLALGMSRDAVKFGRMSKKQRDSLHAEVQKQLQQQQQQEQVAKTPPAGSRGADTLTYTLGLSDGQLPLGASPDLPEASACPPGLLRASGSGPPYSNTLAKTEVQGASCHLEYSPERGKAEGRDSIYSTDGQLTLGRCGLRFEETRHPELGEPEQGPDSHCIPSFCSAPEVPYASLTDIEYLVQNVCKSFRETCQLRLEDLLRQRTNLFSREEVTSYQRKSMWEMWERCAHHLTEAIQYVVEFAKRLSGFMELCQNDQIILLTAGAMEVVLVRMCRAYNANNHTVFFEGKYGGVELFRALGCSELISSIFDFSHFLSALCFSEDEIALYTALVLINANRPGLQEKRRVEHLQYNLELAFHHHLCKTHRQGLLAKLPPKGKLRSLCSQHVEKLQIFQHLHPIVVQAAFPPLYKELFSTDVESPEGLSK
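Drosophila Schneider cells stably carrying a metallothionein-driven Gal4 DBD–ROR gamma fusion and a UAS-Photinus luciferase reporter were exposed to compound for 1 hr, then induced with copper sulfate (700 uM final) for 20 hr at ambient temperature before luminescence reading.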
ELG1 FLuc counter: luciferase inhibition in cell-free luciferin readout for ELG1 hits. shares compounds with ELG1 repair inh. actives 3% (n = 350). cell-free firefly luciferase luminescence counter-screen, ViewLux. Potency, µM (titrated, usually from 46.1 µM), hits mostly inhibitors
ELG1 Luc conf: inhibits ELG1-dependent DNA repair in HEK293T cells, confirmed. shares compounds with ELG1 repair inh. Potency, µM (series often up to 46.1 µM), usual class: inhibitors. AID 624248. HEK293T ELG1-luciferase levels, luminescence; cells co-treated with 5-fluorouridine. actives 68% (n = 670); also: nearly all actives have a fitted effect of over 55% in size
ELG1-Luc MMS: MMS-stimulated human ELG1 repair inhibition, confirmed; shares compounds with ELG1 repair inh; HEK293T luciferase-tagged ELG1 level, MMS stimulated; Potency, µM (titrated, usually from 46.1 µM), usual class: inhibitors; actives 53% (n = 670); AID 624249; also: nearly all actives have a fitted effect of over 60% in size
ELG1 5FU viab: confirmation of ELG1 repair inhibitors: viability with 5FU. shares compounds with ELG1 repair inh. cell viability with 5-FU, ELG1-dependent repair. Potency, µM (titrated, usually from 46.1 µM), most hits filed as cytotoxic. 670 tested, under 10 active. AID 624250;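 also: ELG1-luc HEK293T cells cotreated with 5-fluorouridine at 10 µM final; viability measured 16 h after compound addition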
ELG1 MMS cell: confirmation of ELG1 repair inhibitors: viability with MMS | Cell viability with MMS, ELG1-dependent DNA repair | shares compounds with ELG1 repair inh | Potency, µM (doses to about 46.1 µM), hits mostly cytotoxic | actives 33% (n = 670) | AID 624251;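 also: ELG1-luc HEK293T cells co-treated with 10 µM MMS; viability read 16 h after compound addition; nearly all actives have a fitted effect of over 60% in size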
ELG1 unstim viab: affects unstimulated cell viability, ELG1 hit counter-screen; actives 8% (n = 900); shares compounds with ELG1 repair inh; Potency, µM (series often up to 45.9 µM), hits mostly cytotoxic; cell viability counter-screen, unstimulated, luminescence;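 also: compound exposure lasted 16 hours before reading; nearly all actives have a fitted effect of over 55% in size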
FLuc biochem: counter-screen for ELG1 repair inhibitors: firefly luciferase inhibition | purified firefly luciferase, luminescence counter-screen | shares compounds with ELG1 repair inh | Potency, µM (highest dose often 57.5 µM), hits mostly inhibitors | actives 10% (n = 350) | AID 624253
Hits are given with their value; – = inactive; ? = inconclusive; · = no result given; ! = not active in a repeat; [ ] = remark or other dose. Calls follow the shape of the dose curve; as a rule, active = well fitted curve in the direction sought with a large enough effect; inconclusive = small, poorly fitted or top-dose-only effect, or another doubt; inactive = no such curve, though single readings can be large; an effect the other way counts as inactive or inconclusive.

SMILES	VP16 counter	ELG1 repair inh	MCF10A rereplic	SW480 rereplic	RORg inh	ELG1 Luc conf	ELG1-Luc MMS	ELG1 5FU viab	ELG1 MMS cell	ELG1 unstim viab	others
COc1ccc2[nH]cc(CCNc3ncncc3-c3ccccc3Cl)c2c1	–	·	·	·	–	·	·	·	·	·
O=C(Nc1cccc(Cl)c1)C1CC1c1ccccc1 (configuration not stated)	·	·	–	–	·	·	·	·	·	·
COc1ccc(-c2nc(-c3cccnc3)no2)cc1	–	?	–	?	–	·	·	·	·	–
Cc1[nH]nc2ncc(C(=O)c3ccccc3O)cc12	–	2.5µM	–	–	–	3.5µM	10µM	?	?	–
C[C@H](CO)N1C[C@H](C)[C@@H](CN(C)C(=O)Nc2ccc(C(F)(F)F)cc2)Oc2c(NC(=O)Nc3ccc4c(c3)OCO4)cccc2C1=O	·	0.58µM	–	–	·	2µM	–	?	–	–	ELG1 FLuc counter=–;FLuc biochem=?
CCOc1ccc(C(=O)Nc2ccccc2N2CCN(C(=O)c3ccccc3)CC2)cc1[N+](=O)[O-]	–	4.6µM	–	–	–	6.3µM	?	–	–	–
CCN(C(=O)CSc1cc(C)c2cccc(C)c2n1)C1CCS(=O)(=O)C1 (configuration not stated)	–	–	–	?	–	·	·	·	·	·
CCn1cc(C(=O)Nc2ccc3c(c2)OCCO3)c2cc(OC)c(OC)cc2c1=O	–	5.8µM	–	–	–	7.1µM	?	?	?	?	ELG1 FLuc counter=–;FLuc biochem=–
CCC(CO)Oc1cc(NCc2ccccc2O)c2ncn(C(C)C)c2c1 (configuration not stated)	·	2.3µM	–	–	·	8.9µM	4.4µM	–	4.4µM	?
Cc1ccc2nsnc2c1S(=O)(=O)N(Cc1cc2cccc(C)c2[nH]c1=O)CC1CCCO1 (configuration not stated)	–	2.31µM	–	–	–	?	7.91µM	–	–	?
O=C(NCCc1ccccc1)C1CCN(S(=O)(=O)N2CCC3(CC2)OCCO3)CC1	?	–	–	?	–	·	·	·	·	·
COc1ccc(N2CCN(C(=O)c3ccc4c(=O)n(CCc5ccc(OC)c(OC)c5)c(=O)[nH]c4c3)CC2)cc1	–	1.8µM	–	–	–	16µM	13µM	–	?	?
CC(C)(C)OC(=O)NCc1ccc(NC(=O)c2nc[nH]c2C(=O)NCCCNC(=O)c2[nH]cnc2C(=O)Nc2ccc(CNC(=O)OC(C)(C)C)cc2)cc1	·	1.8µM	?	?	·	2.2µM	13µM	?	25µM	?
COc1ccc(-c2cc(C(F)F)n3ncc(C(=O)Nc4ccc(C(=O)N5CCOCC5)cc4)c3n2)cc1	–	2.6µM	–	–	–	2.8µM	–	?	–	?
CC(C)C1Nc2ccc(S(=O)(=O)N3CCOCC3)cc2NC1=O (configuration not stated)	–	–	–	–	–	·	·	·	·	·
Cc1ccc(-c2nc3ccccc3n3nnnc23)cc1	–	?	–	–	–	·	·	·	·	–	ELG1 FLuc counter=–;FLuc biochem=?
Cc1cc(C)cc(NC(=O)CCc2nc3sc4c(c3c(=O)[nH]2)CCCC4)c1	·	–	?	?	·	·	·	·	·	?	ELG1 FLuc counter=–;FLuc biochem=–
O=S(=O)(c1ccc(Oc2ccccc2)cc1)N1CCOCC1	–	–	–	–	–	·	·	·	·	·
COCCn1c(SCC(=O)NC2CCCC2)nnc1C(C)C	–	–	–	–	–	·	·	·	·	·
COc1ccc2[nH]c(=O)c(CN(Cc3ccc4c(c3)OCO4)C(C)=O)cc2c1	–	–	–	–[9.22 µM]	–	·	·	·	·	·
O=C(O)C1=C[C@@H](c2ccc(Br)cc2)C[C@@H](OCCCCO)O1	·	·	–	–[9.22 µM]	·	·	·	·	·	·
COC(=O)c1sccc1NC(=O)c1cccc(OC)c1	?	–	–	–	–	·	·	·	·	·
Cc1cc(NC(=O)CSCC(=O)OCC(=O)c2cccc(Br)c2)no1	·	?	–	–	·	·	·	·	·	·
CCCc1cc(=O)oc2cc(OCC(=O)N3CCN(C(=O)C4COc5ccccc5O4)CC3)ccc12 (configuration not stated)	–	3.66µM	–	–	–	3.15µM	?	?	–	?
COc1cccc(N2CC(NS(=O)(=O)c3cccnc3)CC2=O)c1 (configuration not stated)	·	4.1µM	–	–	·	–	–	–	?	–
SMILES	VP16 counter	ELG1 repair inh	MCF10A rereplic	SW480 rereplic	RORg inh	ELG1 Luc conf	ELG1-Luc MMS	ELG1 5FU viab	ELG1 MMS cell	ELG1 unstim viab	others
O=c1cc(-c2cccs2)oc2ccc(Cl)cc12	–	?	–	–	–	·	·	·	·	·
O=C(OCC(=O)N1CCc2ccccc2C1)c1c(F)cccc1Cl	·	?	–	–	·	·	·	·	·	–
COC1=C2C[C@@H](C)C[C@H](OC)[C@H](O)[C@@H](C)/C=C(\C)[C@H](OC(N)=O)[C@@H](OC)/C=C\C=C(/C)C(=O)NC(=CC1=O)C2=O	–	·	·	·	?	1.4µM	2µM	?	14µM	?
COc1ccc(OCC(=O)Nc2ccc(-c3nc4cc(C)c(C)cc4o3)cc2)cc1	·	·	·	·	·	·	·	·	·	?	ELG1 FLuc counter=–;FLuc biochem=15µM!
COCCn1c(SCC(=O)NCC2CCCO2)nc2c(c1=O)SCC2 (configuration not stated)	–	–	–	–	–	·	·	·	·	·
CCn1c(=O)n(CC)c2cc(S(=O)(=O)N3CCCCC3)c(C)cc21	–	?	–	–	–	·	·	·	·	–	ELG1 FLuc counter=–;FLuc biochem=–
CO[C@@H]1/C=C\CC(=O)N[C@@H](C)C(=O)OC[C@@H](OC)[C@H](C)CCCC(=O)OC[C@H]1C	–[10 µM]	·	·	·	–[10 µM]	·	·	·	·	·
CCC(CO)Oc1cc(NCc2ccc(Cl)cc2Cl)c2ncn(C(C)C)c2c1 (configuration not stated)	·	–	?	–	·	·	·	·	·	·
O=C(N/N=C/c1sc(N2CCOCC2)nc1-c1ccccc1)c1cccc(S(=O)(=O)N2CCOCC2)c1	–	4.6µM	?	21µM	?	4µM	6.3µM	–	?	?
CC(C)(C)NC(=O)CSc1nc2[nH]ncc2c(=O)[nH]1	–	–	–	–	–	·	·	·	·	·

Compound activity deposited in PubChem BioAssay by National Center for Advancing Translational Sciences (NCATS).
